# Results from ChEMBL document CHEMBL4513146, “CO-ADD screening of Karazin Kharkiv National University (Ukraine) compounds”.
# Potency and affinity values are given separately.
# Assays:
# [1] = test system: Klebsiella pneumoniae; settings: Concentration 32 ug.mL-1;; ASSAY_TEST Inhibition of Bacterial Growth; detection method Absorption (OD600); MEDIA CAMHB; plate type 384well; NBS; CORNING #3640; time 18 hr
# [2] = test system: Candida albicans; settings: Concentration 32 ug.mL-1; ASSAY_TEST Inhibition of Fungal Growth; detection method Absorption (OD530)
# [3] = test system: Cryptococcus neoformans; settings: Concentration 32 ug.mL-1; ASSAY_TEST Inhibition of Fungal Growth; detection method Resazurin; Absorption (OD600-OD570); plate type 384well; NBS; CORNING #3640
Structure (SMILES),Inhibition [1] [%],Inhibition [2] [%],Inhibition [3] [%]
COc1ccc(N2CCN(C(=O)Cn3nc4c(Sc5cccc(C)c5)nccn4c3=O)CC2)cc1,-3.27,1.08,-17.29
O=C(CSc1nnc2c(=O)n(-c3ccc(F)cc3)ccn12)NCC1CCCO1 (stereo not given),7.61,4.29,-18.42
COc1ccccc1N1CCN(C(=O)CSc2nc3ccccc3n3cnnc23)CC1,8.29,2.74,-5.08
Cc1cc2nn(CC(=O)Nc3ccc(F)cc3Cl)c(=O)n2c(Nc2ccccc2C)n1,1.95,30.65,-16.44
CCc1ccccc1Sc1nccn2c(=O)n(CC(=O)Nc3ccc(Br)cc3)nc12,22.46,14.92,-1.52
COc1cccc(-n2ccn3c(-c4ccc([N+](=O)[O-])cc4)nnc3c2=O)c1,6.14,1.66,-18.73
COc1ccc(NC(=O)CSc2nnc3c(=O)n(-c4cccc(F)c4)ccn23)cc1OC,7.43,3.49,-8.06
COc1ccccc1N1CCN(C(=O)Cn2nc3c(Oc4ccc(C)cc4)nccn3c2=O)CC1,13.94,1.98,-10.45
Cc1ccc(Oc2nccn3c(=O)n(CC(=O)Nc4ccccc4Br)nc23)cc1,15.36,1.31,-18.92
COc1ccc(-c2noc(Cn3nc4ccc(-c5ccccc5)nn4c3=O)n2)cc1OC,11.35,4.81,-11.77
